# The supplement of paper PMC6518042
# Values without a mark were called inactive.
# System: Pectobacterium parmentieri SCC3193
# Assay: DuctApe activity index (growth/respiration on compound as sole nutrient source, blank-subtracted) (activity index (0-3)); higher = stronger utilization of the compound, active = 3 or more
# Conditions: nutrient role (plate category): carbon
# Description: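 Biolog Phenotype Microarray plates PM1, PM2A (carbon), PM3 (nitrogen) and PM4 (phosphorus/sulfur) inoculated with P. parmentieri SCC3193 in M9-C minimal salts medium with Biolog dye A, and read in the OmniLog for 46 h. Each well was tested in triplicate and the experiment was run twice. DuctApe computed a blank-subtracted activity index (AV, 0-3) from the mean curves; growth is positive at AV >= 3 and negative at AV <= 2.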
row,SMILES,DuctApe activity index
1,CCC(=O)O [Propionic acid],0
2,OC[C@H]1O[C@@H]2O[C@H]3[C@H](O)[C@@H](O)[C@@H](O[C@H]4[C@H](O)[C@@H](O)[C@@H](O[C@H]5[C@H](O)[C@@H](O)[C@@H](O[C@H]6[C@H](O)[C@@H](O)[C@@H](O[C@H]7[C@H](O)[C@@H](O)[C@@H](O[C@H]8[C@H](O)[C@@H](O)[C@@H](O[C@H]9[C@H](O)[C@@H](O)[C@@H](O[C@H]1[C@H](O)[C@H]2O)O[C@@H]9CO)O[C@@H]8CO)O[C@@H]7CO)O[C@@H]6CO)O[C@@H]5CO)O[C@@H]4CO)O[C@@H]3CO [g-Cyclodextrin],0
3,"CC(O)CO (stereo unspecified) [1,2-Propanediol]",0
4,CO[C@@H]1O[C@H](C(=O)O)[C@@H](O)[C@H](O)[C@H]1O [b-Methyl-D-Glucuronic acid],0
5,OCC1(O)OC[C@@H](O)[C@H](O)[C@@H]1O (stereo partly drawn) [D-Tagatose],0
6,O=C(O)CC(O)C(=O)O (racemic) [DL-Malic acid],3 (active)
7,O=C(O)[C@H](O)[C@@H](O)[C@H](O)[C@H](O)CO[C@H]1O[C@H](CO)[C@H](O)[C@H](O)[C@H]1O [Melibionic acid],0
8,OC[C@@H](O)[C@H](O)[C@H](O)[C@@H](O)CO [Dulcitol],0
9,O=C(CO)[C@@H](O)[C@H](O)[C@@H](O)C(=O)O [5-Keto-D-Gluconic acid],0
10,CO[C@@H]1OC[C@@H](O)[C@H](O)[C@H]1O [b-Methyl-D-Xyloside],0
11,OC[C@H]1O[C@@H](Oc2ccc(O)cc2)[C@H](O)[C@@H](O)[C@@H]1O [Arbutin],3 (active)
12,O=C[C@@H](O)[C@H](O[C@@H]1O[C@H](CO)[C@H](O)[C@H](O)[C@H]1O)[C@H](O)CO [3-O-b-D-Galactopyranosyl-D-Arabinose],1
13,O=C(O)CCC(=O)C(=O)O [a-Ketoglutaric acid],0
14,OC[C@H]1OC(O[C@H]2[C@H](O)[C@@H](CO)OC(O[C@H]3[C@H](O)[C@@H](CO)OC(O)[C@@H]3O)[C@@H]2O)[C@H](O)[C@@H](O)[C@@H]1O (stereo partly specified) [Laminarin],0
15,O=P(O)(O)OC[C@H]1OC(O)(CO)[C@@H](O)[C@@H]1O (stereo partly drawn) [D-Fructose-6-Phosphate],3 (active)
16,COC(=O)C(C)=O [Methylpyruvate],3 (active)
